Measured values published in PubChem BioAssay (NCATS).
Where “and” joins values, the source holds several entries; their conditions need not be identical. Equal values may be shown once. Inconclusive results are not listed. Calls of active or inactive are those of the source. The call rests on the fitted dose curve; in most records, active means well fitted inhibition curve with a large enough effect; inconclusive means small, poorly fitted or top-dose-only effect; inactive means flat fitted curve, though single readings scatter.

What was measured:
SC27B = test: qHTS profiling for inhibitors of Plasmodium falciparum proliferation (AID 504749); conditions: P. falciparum in erythrocytes, SYBR Green DNA, 72 h; series mostly up to 28.7 µM
How it was run: (§1)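 Three-day growth assay of blood-stage parasites in erythrocytes (0.3% parasitemia, 2.5% hematocrit) at 37 C, 5% CO2, quantified by SYBR Green DNA staining after overnight detergent lysis.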

TAB109 = test: as above; conditions: P. falciparum in erythrocytes, SYBR Green DNA, 72 h; series mostly up to 28.7 µM
How it was run: as §1

TAB113 = test: as above; conditions: P. falciparum in erythrocytes, SYBR Green DNA, 72 h; series mostly up to 28.7 µM
How it was run: as §1

TAB165 = test: as above; conditions: P. falciparum in erythrocytes, SYBR Green DNA, 72 h; series mostly up to 28.7 µM
How it was run: as §1

CRL-7250 [1] = test: Cytotoxic Profiling of Annotated Libraries Using Quantitative High-Throughput Screening (AID 1296008); conditions: Five cell lines viability, CellTiter-Glo ATP luminescence, 48-72 h; max response: stronger effect = lower value; on max response: on the % scale 0 is the no-effect control and ±100 the full control effect
How it was run: (§2)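 Cytotoxicity was measured as CellTiter-Glo ATP luminescence, read after 10 min at room temperature. Compound treatment of the cells lasted 48 or 72 hr at 37 degrees Celsius in a qHTS format.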

HEK293 = test: as above; conditions: Five cell lines viability, CellTiter-Glo ATP luminescence, 48-72 h; max response: stronger effect = lower value
How it was run: as §2

HaCat [2] = test: as above; conditions: Five cell lines viability, CellTiter-Glo ATP luminescence, 48-72 h; max response: stronger effect = lower value
How it was run: as §2

KB-3-1 = test: as above; conditions: Five cell lines viability, CellTiter-Glo ATP luminescence, 48-72 h; max response: stronger effect = lower value
How it was run: as §2

NIH3T3 [3] = test: as above; conditions: Five cell lines viability, CellTiter-Glo ATP luminescence, 48-72 h; max response: stronger effect = lower value
How it was run: as §2

MCC-13 = test: qHTS assay to identify novel small-molecules to repurpose for Merkel cell carcinoma treatment (AID 1296009); conditions: MCC and control cell lines, CellTiter-Glo viability, 72 h; series mostly up to 46 µM
How it was run: (§3)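 After compound transfer in DMSO, plates were kept 72 hr at 37 degree celsius. Luminescent ATP signal from CellTiter-Glo served as viability measure, normalized against DMSO and no-cell controls.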

MCC-26 = test: as above; conditions: MCC and control cell lines, CellTiter-Glo viability, 72 h; series mostly up to 46 µM
How it was run: as §3

MKL-1 = test: as above; conditions: MCC and control cell lines, CellTiter-Glo viability, 72 h; series mostly up to 46 µM
How it was run: as §3

MKL-2 = test: as above; conditions: MCC and control cell lines, CellTiter-Glo viability, 72 h; series mostly up to 46 µM
How it was run: as §3

UISO = test: as above; conditions: MCC and control cell lines, CellTiter-Glo viability, 72 h; series mostly up to 46 µM
How it was run: as §3

WaGa = test: as above; conditions: MCC and control cell lines, CellTiter-Glo viability, 72 h; series mostly up to 46 µM
How it was run: as §3

CRL-7250 [4] = test: as above; conditions: MCC and control cell lines, CellTiter-Glo viability, 72 h; at 44.8 µM (top of the series) unless noted
How it was run: as §3

HACAT [5] = test: as above; conditions: MCC and control cell lines, CellTiter-Glo viability, 72 h; at 44.8 µM (top of the series) unless noted
How it was run: as §3

NIH3T3 [6] = test: as above; conditions: MCC and control cell lines, CellTiter-Glo viability, 72 h; at 44.8 µM (top of the series) unless noted
How it was run: as §3

W2 = test: qHTS profiling for inhibitors of Plasmodium falciparum proliferation (AID 504749); conditions: P. falciparum in erythrocytes, SYBR Green DNA, 72 h; series mostly up to 28.7 µM
How it was run: as §1

HEK293T = test: qHTS assay to identify novel small-molecules to repurpose for Merkel cell carcinoma treatment (AID 1296009); conditions: MCC and control cell lines, CellTiter-Glo viability, 72 h; at 44.8 µM (top of the series) unless noted
How it was run: as §3
Further: nearly all actives have a fitted effect of over 60% in size.
Potency means the concentration at half of the fitted maximal effect.

COc1c2c(cc3c1OCO3)CCN(C)C2
inactive: Potency (SC27B) | Potency (TAB109) | Potency (TAB113) | Potency (TAB165) | max response (CRL-7250 [1]) -2.93% | max response (HEK293) -25.2% | max response (HaCat [2]) -2.59% | max response (KB-3-1) 5.77% | max response (NIH3T3 [3]) -8.45% | outcome (MCC-13) | Potency (MCC-26) | Potency (MKL-1) | Potency (MKL-2) | Potency (UISO) | Potency (WaGa)

C[N+]1(CCF)[C@@H]2CC[C@H]1CC(OC(=O)C(O)(c1ccccc1)c1ccccc1)C2 (stereo not given in full)
inactive: outcome (CRL-7250 [1]) | max response (HEK293) -5.81% | outcome (HaCat [2]) | max response (KB-3-1) -9.39% | outcome (NIH3T3 [3]) | outcome (CRL-7250 [4]) | outcome (HACAT [5]) | outcome (MCC-13) | Potency (MCC-26) | Potency (MKL-1) | Potency (MKL-2) | outcome (NIH3T3 [6]) | Potency (UISO) | Potency (WaGa)

NC1=NC(=O)C(c2ccccc2)O1 (stereo not given)
inactive: max response (CRL-7250 [1]) -3.81% | max response (HEK293) 2.82% | outcome (HaCat [2]) | max response (KB-3-1) 4.09% | max response (NIH3T3 [3]) 3.43% | outcome (HACAT [5]) | outcome (MCC-13) | Potency (MKL-1) | Potency (MKL-2) | Potency (UISO) | Potency (WaGa)

O=C1OC(c2ccc(O)c(S(=O)(=O)O)c2)(c2ccc(O)c(S(=O)(=O)O)c2)c2c(Br)c(Br)c(Br)c(Br)c21
inactive: Potency (SC27B) | Potency (TAB109) | Potency (TAB113) | Potency (TAB165) | Potency (W2) | max response (CRL-7250 [1]) -1.01% | outcome (HEK293) | outcome (HaCat [2]) | max response (KB-3-1) 10.3% | outcome (NIH3T3 [3]) | outcome (HACAT [5]) | outcome (HEK293T) | outcome (MCC-13) | Potency (MCC-26) | Potency (MKL-1) | Potency (MKL-2) | outcome (NIH3T3 [6]) | Potency (UISO) | Potency (WaGa)

CC(C)NC(C)C
inactive: Potency (SC27B) | Potency (TAB109) | Potency (TAB113) | Potency (TAB165) | Potency (W2) | max response (CRL-7250 [1]) 1.83% | max response (HEK293) 1.45% | max response (HaCat [2]) 1.53% | max response (KB-3-1) 13.4% | outcome (NIH3T3 [3]) | outcome (MCC-13) | Potency (MCC-26) | Potency (MKL-1) | Potency (MKL-2) | outcome (NIH3T3 [6]) | Potency (UISO) | Potency (WaGa)

C#C[C@]1(O)CC[C@H]2[C@@H]3CCC4=CC(=O)CC[C@]4(C)[C@H]3CC[C@@]21C
inactive: max response (CRL-7250 [1]) -4.49% | max response (HEK293) 2.42% | max response (HaCat [2]) 2.04% | max response (KB-3-1) -5.39% and -1.95% | max response (NIH3T3 [3]) 4.32% | outcome (MCC-13) | Potency (MCC-26) | Potency (MKL-1) | Potency (MKL-2) | Potency (UISO) | Potency (WaGa)

C=CCC1([C@H](C)CCC)C(=O)NC(=O)NC1=O
inactive: max response (CRL-7250 [1]) 1.74% | max response (HEK293) 1.82% | max response (HaCat [2]) -2.25% | max response (KB-3-1) -1.57% | max response (NIH3T3 [3]) -4.37% | outcome (MCC-13) | Potency (MCC-26) | Potency (MKL-1) | Potency (MKL-2) | Potency (UISO) | Potency (WaGa)

Clc1ccc(C(c2ccc(Cl)cc2)C(Cl)(Cl)Cl)cc1
active: Potency (W2) 6.01 µM
inactive: Potency (SC27B) | Potency (TAB109) | max response (CRL-7250 [1]) -9.96% | max response (HEK293) -19.8% | max response (HaCat [2]) 1.96% | max response (KB-3-1) -11.6% | max response (NIH3T3 [3]) -6.38% | outcome (MCC-13) | Potency (MCC-26) | Potency (MKL-1) | Potency (MKL-2) | Potency (UISO) | Potency (WaGa)

CCC1(c2ccccc2)C(=O)N(COC)C(=O)N(COC)C1=O
inactive: Potency (SC27B) | Potency (TAB113) | Potency (TAB165) | Potency (W2) | max response (CRL-7250 [1]) -1.83% | max response (HEK293) 3.09% | max response (HaCat [2]) 3.73% | max response (KB-3-1) -3.81% | outcome (NIH3T3 [3]) | outcome (MCC-13) | Potency (MCC-26) | Potency (MKL-1) | Potency (MKL-2) | outcome (NIH3T3 [6]) | Potency (UISO) | Potency (WaGa)

CCC(CC)(CNC(=O)CCCO)c1cccc(OC)c1
inactive: max response (CRL-7250 [1]) 0.244% | max response (HEK293) -5.56% | max response (HaCat [2]) -1.8% | outcome (NIH3T3 [3]) | outcome (MCC-13) | Potency (MCC-26) | Potency (MKL-1) | Potency (MKL-2) | outcome (NIH3T3 [6]) | Potency (UISO) | Potency (WaGa)

COc1cccc([C@@]2(O)CCCC[C@@H]2CN(C)C)c1
inactive: outcome (CRL-7250 [1]) | max response (HEK293) -4.04% | max response (KB-3-1) 0.535% | outcome (NIH3T3 [3]) | outcome (CRL-7250 [4]) | outcome (MCC-13) | Potency (MCC-26) | Potency (MKL-1) | Potency (MKL-2) | outcome (NIH3T3 [6]) | Potency (UISO) | Potency (WaGa)

CCCCCN(C)CCC(O)(P(=O)(O)O)P(=O)(O)O
inactive: max response (CRL-7250 [1]) -0.0055% | max response (HaCat [2]) -1.92% | max response (KB-3-1) 1.98% | outcome (KB-3-1) | outcome (NIH3T3 [3])

COc1cccc2c1C(=O)c1c(O)c3c(c(O)c1C2=O)C[C@@](O)(C(=O)CO)CC3OC1CC(N2CCOC(OC)C2)C(O)C(C)O1 (stereo not given in full)
active: Potency (CRL-7250 [1]) 0.0168 µM | Potency (HEK293) 0.0119 µM | Potency (HaCat [2]) 0.0211 µM | Potency (NIH3T3 [3]) 0.0067 µM | Potency (MCC-26) 0.0473 µM | Potency (UISO) 0.0188 µM | Potency (WaGa) 0.0237 µM

CN1CC[C@]23c4c5ccc(O)c4O[C@H]2[C@@H](O)C=C[C@H]3[C@H]1C5
inactive: max response (CRL-7250 [1]) -11.3% | outcome (HaCat [2]) | max response (KB-3-1) -4.72% | max response (NIH3T3 [3]) -4.09% | outcome (HACAT [5]) inactive [at 92 µM] | outcome (MCC-13)

O=[N+]([O-])O[C@H]1CO[C@H]2[C@@H]1OC[C@H]2O[N+](=O)[O-]
inactive: max response (CRL-7250 [1]) -11.3% | max response (HEK293) 1.42% | max response (NIH3T3 [3]) -0.157% | outcome (MCC-13) | Potency (MCC-26) | Potency (MKL-1) | Potency (MKL-2) | Potency (UISO) | Potency (WaGa)

CC(C)C[C@H](CN)CC(=O)O
inactive: max response (CRL-7250 [1]) -0.456% | max response (HEK293) 2.24% | max response (HaCat [2]) -0.0678% | max response (KB-3-1) -13.5% and 1.18% | max response (NIH3T3 [3]) -13.2% | outcome (MCC-13) | Potency (MKL-1) | Potency (MKL-2) | Potency (UISO) | Potency (WaGa)

C=CCC1(C(C)CC)C(=O)NC(=O)NC1=O (stereo not given)
inactive: outcome (CRL-7250 [1]) | max response (HEK293) 4.61% | max response (HaCat [2]) 2.69% | outcome (NIH3T3 [3]) | outcome (CRL-7250 [4]) | outcome (MCC-13) | Potency (MCC-26) | Potency (MKL-1) | Potency (MKL-2) | outcome (NIH3T3 [6]) | Potency (UISO) | Potency (WaGa)
